Compound activity: PubChem BioAssay, several laboratories
HSF1 inhib – HSF1 inhibition. NIH3T3-HGL HSE-luciferase, MG132-induced, luminescence 8 h; stronger effect = lower value. activity change, negative = inhibition, % at 7.5 µM (by protocol). actives 0.77% (n = 300,000). AID 2098;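 active = more than half of replicate wells show activity change below -50%, luminescence cut by over half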;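 also: luciferase reports HSF-1 transcriptional activity via heat shock element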
Platelet DG rel – modulates dense granule release in human platelets | human platelet-rich plasma, SFLLRN dense granule ATP release, luminescence | inhibition, %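 (compounds screened at 7.5 µM in platelet-rich plasma)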 | actives 0.22% (n = 300,000) | AID 1663;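 active = mean replicate score, as percent of positive control, at or above 50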
dFosB act – mouse delta FosB homodimer activation | P13346 | purified delta FosB, TAMRA-CDK5 oligo fluorescence polarization; percent of positive-control signal above neutral wells | activation, % at 25 µM | actives 0.99% (n = 340,000);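 active = mean activation above about 17%, with every replicate also reaching it, limit read from the data, passing the limit was not always enough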
Target sequence (P13346 whole entry, looked up): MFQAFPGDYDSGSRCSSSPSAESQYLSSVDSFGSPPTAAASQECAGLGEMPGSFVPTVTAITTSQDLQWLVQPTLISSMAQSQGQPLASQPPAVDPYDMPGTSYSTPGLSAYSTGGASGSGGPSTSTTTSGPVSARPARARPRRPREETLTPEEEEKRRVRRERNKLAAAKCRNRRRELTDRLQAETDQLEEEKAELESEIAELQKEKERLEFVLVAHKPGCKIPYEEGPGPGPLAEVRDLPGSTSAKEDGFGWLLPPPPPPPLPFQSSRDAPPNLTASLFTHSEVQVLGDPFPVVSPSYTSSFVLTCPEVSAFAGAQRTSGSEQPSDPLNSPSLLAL
HSF-1 act – increases HSF-1 driven luciferase reporter signal. actives 1.7% (n = 300,000). activation, % at 9 µM. NIH3T3-HGL HSF-1 luciferase reporter, MG132, 8 h; 100% = twice DMSO control signal;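 active = mean replicate activation of at least 50% with a set share of replicates each reaching 50%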
MPTP inh – blocks calcium-induced mitochondrial swelling; isolated mouse mitochondria, Ca2+ swelling absorbance, 30 min; inhibition, % at 10 µM; actives 1.4% (n = 360,000);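 active = inhibition of 50% or more, scaled per plate between neutral and stimulator controls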
HSP90 refold inh – inhibitors of HSP90 luciferase refolding in rabbit reticulocyte lysate. luciferase refolding luminescence, 3 h. inhibition, % at 5.6 µM. actives 0.91% (n = 290,000);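 active = inhibition above the screen-wide mean plus 3 SD, computed separately per campaign, cut at about 16% in these data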;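 also: inhibitors lower the luminescence because luciferase stays unfolded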
MPTP counter – Rhodamine 123 counter-screen of mitochondrial pore hits; shares compounds with MPTP inh; isolated mitochondria, membrane potential, Rhodamine 123 fluorescence; inhibition, % at 10 µM; actives 78% (n = 5,000); AID 624504; in the data active = inhibition above about 22%
MPTP swell DR – MPTP inhibition, dose response swelling confirmation | IC50, µM | actives 58% (n = 780) | isolated mitochondria swelling, absorbance | shares compounds with MPTP inh; in the data active = IC50 below about 20 µM
MPTP cs DR – active in counter-screen for permeability transition pore inhibitors | shares compounds with MPTP inh | isolated mitochondria counterscreen, fluorescence read-out | IC50, µM | actives 49% (n = 780); in the data active = IC50 below about 80 µM
Each line names hits and unclear results; the compound was inactive in the other large screens (follow-up assays come after a bar, where shown); ! = not confirmed by another sample. A selection: hits, their analogues and other compounds. The true share with any hit is near 4.9%.

CCCCCCCCCc1nc2sc3c(c2c(=O)n1NC(=O)c1ccccc1[N+](=O)[O-])CC(C)(C)OC3	MPTP inh 86.6 | MPTP counter 62.8
O=C(N/N=C/c1ccc(Cl)c([N+](=O)[O-])c1)c1cc(-c2ccccc2)nc2ccccc12	HSF-1 act 128, MPTP inh 68 | MPTP counter 75
O=C(Nc1ccc(Cl)c(Cl)c1)Nc1cc(S(=O)(=O)N2CCOCC2)ccc1N1CCCC1	MPTP inh 94 | MPTP counter 68
O=C(Nc1ccccc1F)Nc1cc(S(=O)(=O)N2CCOCC2)ccc1N1CCCC1	none
CN(Cc1ccccc1)S(=O)(=O)c1ccc(Cl)c(C(=O)O)c1	none
CC1(C)SC(=Nc2ccccc2)N(S(=O)(=O)c2ccccc2)C1=O	none
O=C(CCN1CCc2ccccc2C(c2ccccc2)C1)c1ccc2c(c1)OCCO2 (stereo unspecified)	HSF-1 act 87, MPTP inh 83 | MPTP counter inactive
FC(F)Sc1ccc(NC(=S)NCC2CCCCC2)cc1	MPTP inh 103.1 | MPTP counter 80.0
N=c1oc2cc(O)ccc2cc1C(=O)Nc1ccc(Br)cc1	MPTP inh 61.4 | MPTP counter 78.2
N#C/C(=C(/O)c1ccccc1F)c1nc2cc(C(F)(F)F)ccc2s1	MPTP inh 95.7 (no result: HSF1 inhib, HSF-1 act) | MPTP counter 92.0
O=[N+]([O-])/C(C=Nc1ccccc1O)=C\Nc1ccccc1O	MPTP inh 83 | MPTP counter inactive
COc1ccc(C2=NCC(CSc3nnc(-c4ccc5c(c4)OCO5)o3)S2)cc1 (stereo unspecified)	MPTP inh 58.5 | MPTP counter 80.6
Cc1ccc(S(=O)(=O)N2CCOCC2)cc1NC(=O)COc1ccc(C(=O)c2ccccc2)cc1	none (no result: HSF1 inhib, Platelet DG rel, HSF-1 act, HSP90 refold inh)
COc1ccc(Oc2cn[nH]c2-c2ccc(O)cc2O)cc1	none (no result: HSF1 inhib, HSF-1 act)
CCN(CC)S(=O)(=O)c1cc(NC(=O)CNc2cccc(S(=O)(=O)N3CCCC3)c2)ccc1C	MPTP inh 54 (no result: HSP90 refold inh) | MPTP counter 95
COc1cc(CNn2nnnc2N)cc(Br)c1OCc1c(Cl)cccc1Cl	MPTP inh 51.8 | MPTP counter 30.4
COc1ccc(C(C)NC(=O)C2CCN(CCOc3ccc(Cl)cc3Cl)CC2)cc1OC (stereo unspecified)	none (no result: HSF1 inhib, Platelet DG rel, dFosB act, HSF-1 act, HSP90 refold inh)
CC(=O)c1ccc(OCCCC(=O)N2CCN(S(=O)(=O)c3ccc(C(C)C)cc3)CC2)cc1	none (no result: HSP90 refold inh)
Cc1cccc(NC(=O)C(C)C(=O)c2ccccc2)c1 (stereo unspecified)	none
COc1ccc(OCCNC(=O)c2cccc(Oc3ccc(C(F)(F)F)cc3[N+](=O)[O-])c2)cc1	none
OCCNC(=S)Nc1ccc(Cl)c(Cl)c1	none
CCN(CC(=O)NCc1ccc(Cl)cc1)C(=O)COc1ccc(Cl)cc1Br	none (no result: Platelet DG rel, HSP90 refold inh)
CCCN(CCC)CC(O)Cn1cc(/C=C/C(=O)c2cccs2)c2ccccc21 (stereo unspecified)	MPTP inh 74.4 | MPTP counter inactive
O=C(NCCCN1CCOCC1)c1ccc2nc(Cc3ccccc3F)oc2c1	none
CC(C)Oc1ccc(F)cc1-c1cc(C(=O)Nc2ccc(C(C)(C)C)cc2)[nH]n1	none (no result: HSF1 inhib, Platelet DG rel, dFosB act, HSF-1 act, HSP90 refold inh)
CCOP(=O)(OCC)C(NC(=O)Nc1ccc(C)c(Cl)c1)c1ccccc1 (stereo unspecified)	MPTP inh 84.4 | MPTP counter 84.3
COc1ccc(NC(=O)c2cc3ccccc3cc2OC)cc1	none
Cc1ccc(-c2csc(NC(=O)CSc3nnc4c(n3)[nH]c3ccccc34)n2)cc1	MPTP inh 88 (no result: HSF1 inhib, Platelet DG rel, HSF-1 act) | MPTP counter 56
O=C(Nc1cc(Cl)cc(Cl)c1)C(c1ccccc1)N1CCCCC1 (stereo unspecified)	MPTP inh 83 | MPTP counter 98
Nc1nonc1C(=O)NCCNCc1cc(Br)ccc1OCc1ccccc1F	MPTP inh 84 | MPTP counter 80
CCCCn1c(NC(=O)c2ccccc2)c(C#N)c2nc3ccccc3nc21	MPTP inh 86.6, HSP90 refold inh 48.6 (no result: HSF1 inhib, Platelet DG rel, HSF-1 act) | MPTP counter 79.5
C/C(=N\Nc1ncc(Cl)cc1Cl)c1ccc(C#N)cc1	none
C=CCn1cc(/C=N/Nc2nc3ccccc3[nH]2)c2ccccc21	Platelet DG rel inconclusive, HSF-1 act 268.5, MPTP inh 63.4 | MPTP counter inactive
CCOC(=O)C(C)n1cnc2sc3c(c2c1=O)CCC3 (stereo unspecified)	none
CCc1nc2ccc(C(=O)NCCN3CCNC3=O)cn2c1N(C)Cc1ccc(OC)cc1	none (no result: HSF1 inhib, Platelet DG rel, dFosB act, HSF-1 act, HSP90 refold inh)
O=C(Nc1ccc(OC(F)(F)F)cc1)Nc1cccc([N+](=O)[O-])c1	MPTP inh 74.7 | MPTP counter 64.2
Cc1cc(Br)ccc1NC(=O)C(C)c1ccc([N+](=O)[O-])cc1 (stereo unspecified)	MPTP inh 54.5 | MPTP counter 68.9
O=[N+]([O-])c1cc(Cl)cc(/C=N/Nc2nc3ccccc3s2)c1O	MPTP inh 77.8 | MPTP counter 78.2
CC1CCc2c(C(=O)Nc3ccc(OC(F)(F)F)cc3)csc2C1 (stereo unspecified)	MPTP inh 94.8 | MPTP counter 29.3
CCOC(=O)c1ccc(Oc2cn[nH]c2-c2ccc(OCC(=O)NN)cc2O)cc1	none
O=C(Nc1ccc(Cl)cc1)Nc1ccccc1Sc1ncc([N+](=O)[O-])s1	MPTP inh 85.8 | MPTP counter 72.8
Cc1ccc(NS(=O)(=O)c2sc3ccc(Cl)cc3c2C)cc1	MPTP inh 66 (no result: dFosB act) | MPTP counter 63
COc1ccccc1OCC(=O)NNc1c2ccccc2nc2ccccc12	none
CNc1nc(Nc2ccc(C)c(Cl)c2)c2cnn(C)c2n1	none
COc1cccc(OCCn2cc(C(C)=O)c3ccccc32)c1	MPTP inh 61.1 | MPTP counter 56.2
N/C(=N\OC(=O)Nc1cccc(C(F)(F)F)c1)c1ccno1	MPTP inh 72 | MPTP counter 94
Fc1cccc(Cl)c1-c1nnc2ccc3ccccc3n12	MPTP inh 51.1 | MPTP counter 31.1
O=C(c1cccc(OC2CCN(Cc3ccc(F)cc3)CC2)c1)N1CCCC1	none
O=C(Nc1cc(Cl)cc(Cl)c1)N1CCCC1	MPTP inh 98 | MPTP counter 93
O=C(NCCOc1ccccc1)c1cc(C(=O)NCCOc2ccccc2)cc([N+](=O)[O-])c1	MPTP inh 56.5 | MPTP counter 92.6
CC(=O)Nc1nc(SCC(=O)NCc2ccc(F)cc2)[nH]c(=O)c1NC(=O)c1cccs1	none
